This is an account of results in PubChem BioAssay.

Experiment [1] relates to Wnt5a (protein binding on small-molecule microarray). Put plainly: Wnt5a binders on small-molecule microarray, primary screen, biophysical, 635/667 nm fluorescence (AID 1142).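 Note: fluorescence read at 667 nm with signal to noise per printed feature.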 Conditions: 635 nm fluorescence, higher = more signal.
Experiment [2] can be described thus: cell viability in Huh7 cells, primary screen, cytotoxicity control for HCV replication inhibitor project, CellTiter-Glo luminescence, basal, 48 h (AID 1143).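 Note: Huh7 hepatoma cells carrying a hepatitis C replication reporter with no stimulus; test concentration not given here.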 Conditions: Huh7 HCV replicon, higher = more signal, called active from +8 up or from −8 down.
The nature of experiment [3]: P. aeruginosa biofilm formation inhibitors, primary screen, PAO1 strain, BacTiter-Glo luminescence, LB-PBS (AID 1144). Conditions: 12 h, higher = more signal.
Experiment [4] is described as follows: CREB reporter modulators without forskolin, primary screen, cell-based, PC12, CRE-LacZ reporter, unstimulated (AID 1145). Conditions: no forskolin, luminescence, 4.5 h, higher = more signal, called active from +8 up or from −8 down.
Experiment [5] can be described thus: CREB reporter modulators under forskolin, primary screen, cell-based, PC12, CRE-LacZ reporter, forskolin-stimulated (AID 1146).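 Note: PC12 cells with 6xCRE LacZ reporter stimulated by forskolin 10 µM; beta-galactosidase reporter signal reflecting CREB driven transcription.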 Conditions: luminescence, 4.5 h, higher = more signal, called active from +8 up or from −8 down.
Experiment [6] concerns the target Streptavidin (Streptomyces avidinii) (UniProt P22629). Put plainly: streptavidin binders on small-molecule microarray, primary screen, artefact control for SMM compound annotation, biophysical, 635/667 nm fluorescence (AID 1147).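 Note: signal reflects streptavidin binding to arrayed compounds as a control protein.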 Conditions: streptavidin binding, higher = more signal.
Experiment [7] in a line: small-molecule binders of probe aInhba, primary screen, biochemical, small-molecule microarray, 635/667 nm fluorescence (AID 1148).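 Note: score merges 667nm spot fluorescence with signal-to-noise for antibody binding to printed compounds.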 Conditions: higher = more signal.
Experiment [8] addresses Torsin-1A (Homo sapiens) (UniProt O14656). The experiment is described as follows: torsin A binders from cell lysate, primary screen, small-molecule microarray, wild-type, 635/667 nm (AID 1149). Conditions: COS7 hTOR1A-WT lysate, 635 nm fluorescence, higher = more signal.
The target is the same in experiment [9]. Put plainly: small-molecule binders of mutant TOR1A in lysate, primary screen, cell lysate, small-molecule microarray, COS7 lysate, 635/667 nm fluorescence (AID 1150).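 Note: score pools 667 nm emission and signal to noise measuring lysate protein binding.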 Conditions: COS7 hTOR1A mutant lysate, 635 nm fluorescence, higher = more signal.
The test system of experiment [10] is Sonic hedgehog protein (Shh). The experiment is described as follows: small-molecule binders of Shh protein, primary screen, biochemical, small-molecule microarray, 635/667 nm fluorescence (AID 1151).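 Note: Shh protein binding to compounds spotted on small-molecule microarray slides; score combines spot fluorescence intensity with signal-to-noise across triplicate slides.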 Conditions: small-molecule microarray binding, 635 nm fluorescence; higher = more signal.
The nature of experiment [11]: E. coli DRC41 culture turbidity changes, primary screen, E. coli filamentation inducer project, strain DRC41, OD650, 48 h (AID 1152).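 Note: E. coli MC1000 strain DRC41 lacking acrAB efflux pump and sulA.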 Conditions: E. coli DRC41 (acrAB sulA), higher = more signal, called active from +8 up or from −8 down.
A short description of experiment [12]: small-molecule binders of probe aLefty1, primary screen, biochemical, small-molecule microarray, 635/667 nm fluorescence (AID 1153).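 Note: score merges spot fluorescence with signal-to-noise ratio from the scanned slide images.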 Conditions: higher = more signal.
The nature of experiment [13]: PSAC antagonists in infected red cells, primary screen, cell-based, P. falciparum Indochina, OD700, 1 h (AID 1154). Conditions: P. falciparum Indochina infected RBC osmotic lysis, higher = more signal, called active from +8 up or from −8 down.
Experiment [14] in a line: PSAC antagonists in infected red cells, primary screen, cell-based, P. falciparum Indochina, OD700, 2 h (AID 1155).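 Note: lysis reports solute entry through the parasite surface anion channel PSAC; channel blockers reduce lysis of infected cells.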 Conditions: P. falciparum Indochina infected erythrocytes, osmotic lysis OD700; higher = more signal, called active from +8 up or from −8 down.
Experiment [15] in a line: osmotic lysis modulators in infected erythrocytes, primary screen, PSAC antagonist project, cell-based, P. falciparum Indochina, OD700, 3 h (AID 1156). Conditions: higher = more signal, called active from +8 up or from −8 down.
Experiment [16] in a line: PSAC antagonists in infected red cells, primary screen, cell-based, P. falciparum Indochina, OD700, 18 h (AID 1157). Conditions: P. falciparum Indochina infected erythrocytes, osmotic lysis OD700, 18 h; higher = more signal, called active from +8 up or from −8 down.
A short description of experiment [17]: modulators of S6 phosphorylation in cells, primary screen, cell-based, A549, cytoblot, luminescence, serum-stimulated (AID 1158).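 Note: serum-stimulated A549 lung adenocarcinoma cells; signal is phosphorylated S6 detected by cytoblot immunostaining with HRP secondary.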 Conditions: A549 phospho-S6 cytoblot, 5 h, higher = more signal.
In experiment [18] the target is NADPH oxidase 2 (Homo sapiens) (UniProt P04839). The experiment is described as follows: NOX2-dependent H2O2 signal modulators, primary screen, NOX inhibitor project, cell-based, HEK293-NOX2, PMA-stimulated, Amplex Red fluorescence (AID 1159). Note: test concentration not given here. Conditions: 45 min, higher = more signal, called active from +8 up or from −8 down.
Experiment [19] deals with NADPH oxidase 4 (Homo sapiens) (UniProt Q9NPH5). The experiment is described as follows: NOX4-dependent H2O2 signal modulators, primary screen, NOX inhibitor project, cell-based, HEK293-NOX4, tetracycline-induced, Amplex Red fluorescence (AID 1160). Conditions: 45 min, higher = more signal, called active from +8 up or from −8 down.
In experiment [20] the target is NADPH oxidase 5 (Homo sapiens) (UniProt Q96PH1). Put plainly: NOX5-dependent H2O2 signal modulators, primary screen, NOX inhibitor project, cell-based, HEK293-NOX5, Amplex Red fluorescence (AID 1161). Conditions: HEK293-NOX5, ionomycin, 45 min, higher = more signal.

The source made the active and inactive calls. Unless noted, the rule behind the calls is not given here.

Streptavidin (Streptomyces avidinii), sequence (P22629 whole entry, looked up): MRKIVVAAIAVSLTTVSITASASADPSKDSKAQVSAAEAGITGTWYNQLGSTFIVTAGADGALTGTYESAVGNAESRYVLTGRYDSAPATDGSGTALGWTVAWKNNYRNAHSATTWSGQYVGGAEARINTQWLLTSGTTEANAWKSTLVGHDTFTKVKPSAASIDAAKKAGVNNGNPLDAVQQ
NADPH oxidase 2 (Homo sapiens), sequence (P04839 whole entry, looked up): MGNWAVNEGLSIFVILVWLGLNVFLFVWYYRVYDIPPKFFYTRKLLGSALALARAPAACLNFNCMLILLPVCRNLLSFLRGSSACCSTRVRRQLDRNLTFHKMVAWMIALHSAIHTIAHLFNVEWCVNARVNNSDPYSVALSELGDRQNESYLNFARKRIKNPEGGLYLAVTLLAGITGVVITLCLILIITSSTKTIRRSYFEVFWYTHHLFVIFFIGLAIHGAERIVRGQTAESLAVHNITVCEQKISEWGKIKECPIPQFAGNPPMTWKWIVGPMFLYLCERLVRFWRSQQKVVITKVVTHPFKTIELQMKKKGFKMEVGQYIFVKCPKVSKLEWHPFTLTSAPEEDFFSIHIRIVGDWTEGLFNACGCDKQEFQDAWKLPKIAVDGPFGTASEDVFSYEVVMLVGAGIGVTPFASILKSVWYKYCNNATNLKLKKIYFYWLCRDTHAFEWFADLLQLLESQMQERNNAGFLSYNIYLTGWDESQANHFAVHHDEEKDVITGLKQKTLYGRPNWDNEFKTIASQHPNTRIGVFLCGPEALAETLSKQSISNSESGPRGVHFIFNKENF
Torsin-1A (Homo sapiens), sequence (O14656 whole entry, looked up): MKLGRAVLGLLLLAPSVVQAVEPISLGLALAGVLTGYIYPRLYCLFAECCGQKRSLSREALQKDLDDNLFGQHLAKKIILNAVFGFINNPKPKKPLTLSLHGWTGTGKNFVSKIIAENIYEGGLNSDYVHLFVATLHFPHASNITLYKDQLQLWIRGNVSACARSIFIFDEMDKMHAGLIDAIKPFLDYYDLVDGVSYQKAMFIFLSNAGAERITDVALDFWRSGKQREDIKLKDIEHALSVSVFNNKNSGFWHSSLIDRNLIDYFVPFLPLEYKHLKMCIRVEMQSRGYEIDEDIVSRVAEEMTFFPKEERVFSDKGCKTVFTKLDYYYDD
NADPH oxidase 4 (Homo sapiens), sequence (Q9NPH5 whole entry, looked up): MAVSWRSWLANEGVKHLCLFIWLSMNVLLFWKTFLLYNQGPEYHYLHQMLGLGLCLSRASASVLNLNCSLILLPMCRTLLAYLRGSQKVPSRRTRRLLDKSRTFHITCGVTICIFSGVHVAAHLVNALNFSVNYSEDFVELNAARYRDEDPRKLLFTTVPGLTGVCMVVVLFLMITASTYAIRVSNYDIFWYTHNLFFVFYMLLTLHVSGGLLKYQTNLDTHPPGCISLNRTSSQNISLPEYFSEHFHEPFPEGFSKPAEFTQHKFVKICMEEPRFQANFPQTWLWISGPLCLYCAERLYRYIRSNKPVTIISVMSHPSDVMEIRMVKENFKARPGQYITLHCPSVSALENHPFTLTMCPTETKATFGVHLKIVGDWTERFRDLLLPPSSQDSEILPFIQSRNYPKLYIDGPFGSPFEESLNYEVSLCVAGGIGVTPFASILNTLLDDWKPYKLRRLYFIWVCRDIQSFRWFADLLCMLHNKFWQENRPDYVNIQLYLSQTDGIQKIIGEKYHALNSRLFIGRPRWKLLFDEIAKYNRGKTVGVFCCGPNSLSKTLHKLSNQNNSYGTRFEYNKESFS
NADPH oxidase 5 (Homo sapiens), sequence (Q96PH1 whole entry, looked up): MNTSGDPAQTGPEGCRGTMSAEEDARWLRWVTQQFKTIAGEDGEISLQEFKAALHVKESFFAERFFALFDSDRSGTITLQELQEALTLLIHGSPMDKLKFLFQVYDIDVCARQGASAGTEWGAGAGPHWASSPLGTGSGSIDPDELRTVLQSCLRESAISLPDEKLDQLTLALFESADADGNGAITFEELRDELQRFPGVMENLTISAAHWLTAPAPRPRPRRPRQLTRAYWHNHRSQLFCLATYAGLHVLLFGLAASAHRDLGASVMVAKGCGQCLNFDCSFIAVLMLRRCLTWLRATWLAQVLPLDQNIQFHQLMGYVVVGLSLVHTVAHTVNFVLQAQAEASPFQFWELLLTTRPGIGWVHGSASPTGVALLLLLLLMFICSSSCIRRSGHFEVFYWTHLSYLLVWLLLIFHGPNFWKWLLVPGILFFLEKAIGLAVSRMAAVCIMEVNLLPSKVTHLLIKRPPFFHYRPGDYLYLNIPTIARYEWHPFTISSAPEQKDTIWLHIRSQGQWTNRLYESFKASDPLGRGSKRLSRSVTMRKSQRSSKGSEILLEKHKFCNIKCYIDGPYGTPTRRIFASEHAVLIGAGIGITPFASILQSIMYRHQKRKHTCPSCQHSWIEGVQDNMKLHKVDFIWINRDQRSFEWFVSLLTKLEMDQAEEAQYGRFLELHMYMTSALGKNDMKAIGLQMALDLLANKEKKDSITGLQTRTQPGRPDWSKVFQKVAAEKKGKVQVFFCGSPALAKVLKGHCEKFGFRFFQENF

Take `COC(=O)[C@@]1(Cc2ccc(F)cc2)[C@H]2c3cc(C(=O)N4CCCC4)n(C)c3C[C@H]2CN1C(=O)c1ccccc1`: the composite z-score in experiment [1] is 0.926; in experiment [6], 1.18; in experiment [7], 0.757; with Torsin-1A (Homo sapiens) [8], 0.492; in the experiment with Torsin-1A (Homo sapiens) [9], 1.34; in experiment [10], -0.928. The composite z-score in [12] amounted to 0.603. Further, the z-score was -1.4 (inactive) in [2]; -0.666 (inactive) in experiment [3]; 0.58 (inactive) in experiment [4]; 0.736 (inactive) in experiment [5]; -0.327 (inactive) in experiment [11]; 2.59 (inactive) in experiment [13]. In addition, the z-score in [14] is 0.107 (inactive); in [15], -0.105 (inactive); in [16], 0.47 (inactive); in experiment [17] it was 0.305; in [18], 0.282 (inactive); in experiment [19], -0.466 (inactive). This molecule came in with a z-score in experiment [20] of -0.565.
`C=CCN1C(=O)[C@@]2(O[C@@H](CCO)[C@H]([Si](C)(C)c3ccc(OC)cc3)[C@H]2C)c2cc(N3CCOC3=O)ccc21`: the composite z-score in experiment [1] is -0.0317; in [6] it was 0.0828; in experiment [7], -0.0695; with Torsin-1A (Homo sapiens) [8] it was -0.0921; in the experiment with Torsin-1A (Homo sapiens) [9] it was 0.543; in [10], -0.285. Besides, the composite z-score in experiment [12] was -0.152. Besides, the z-score is -7.42 (inactive) in experiment [2]; -0.202 (inactive) in experiment [3]; 6.34 (inactive) in experiment [4]; -3.56 (inactive) in experiment [5]; 0.232 (inactive) in experiment [11]; 24.6 (active) in experiment [13]. Further, the z-score was 12.6 (active) in experiment [14]; 0.28 (inactive) in [15]; 2.21 (inactive) in experiment [16]; 0.309 in experiment [17]; -2.41 (inactive) in experiment [18]; 1.35 (inactive) in [19]. This molecule also registered a z-score in [20] of -1.52.
As to `Cc1cccc([C@H]2C[C@H]3C(Br)=C[C@@H]2C(=O)[C@]32CO2)c1`, the composite z-score is -0.258 in experiment [1]; -0.221 in experiment [6]; -0.239 in experiment [7]; 0.397 with Torsin-1A (Homo sapiens) [8]; -1.21 with Torsin-1A (Homo sapiens) [9]; -0.198 in experiment [10]. This molecule had a composite z-score in [12] of -0.147. Also, the z-score is -0.687 (inactive) in experiment [2]; 0.185 (inactive) in experiment [3]; 0.854 (inactive) in experiment [4]; 2.63 (inactive) in [5]; -0.227 (inactive) in experiment [11]; 0.969 (inactive) in experiment [13]. Also, the z-score in [14] was 0.323 (inactive); in [15], 0.463 (inactive); in experiment [16], 0.06 (inactive); in [17], 0.209; in experiment [18], 0.7 (inactive); in [19] it was -0.00866 (inactive). Moreover, in experiment [20], the z-score is -0.854.
For the molecule `CC(CO)N1C(=O)[C@@H]2[C@H]3C(=O)OCC=C[C@H]3OC23C=CCN(c2ccc(Cl)cc2)C(=O)[C@@H]13` (stereo not given in full), the composite z-score in experiment [1] was -0.691; in experiment [6], -2.13; in experiment [7] it was -0.26; with Torsin-1A (Homo sapiens) [8] it was -2.73; with Torsin-1A (Homo sapiens) [9], -2.95; in [10] it was -0.721. The composite z-score in experiment [12] is -0.283. The z-score is 0.359 (inactive) in experiment [2]; 2.78 (inactive) in experiment [3]; 0.866 (inactive) in [4]; 0.154 (inactive) in experiment [5]; 0.458 (inactive) in experiment [11]; -0.499 (inactive) in experiment [13]. The z-score in [14] was -0.219 (inactive); in [15], 0.639 (inactive); in [16], 0.0119 (inactive); in experiment [17], -0.172; in experiment [18] it was 0.8 (inactive); in experiment [19], 0.28 (inactive). The z-score in experiment [20] was 1.34.
With `CC(C)C(=C=CC[C@@H](O)c1cccc(OCCO)c1)C[C@@H](O)COCc1ccccc1`, the composite z-score is 0.139 in [1]; -0.506 in experiment [6]; -0.165 in [7]; -0.134 with Torsin-1A (Homo sapiens) [8]; -0.377 in the experiment with Torsin-1A (Homo sapiens) [9]; 1.06 in [10]. In experiment [12], this molecule returned a composite z-score of -0.504. Further, the z-score in [2] was -2.36 (inactive); in [3], 0.232 (inactive); in experiment [4], 7.66 (inactive); in experiment [5], -1 (inactive); in experiment [11] it was 1.74 (inactive); in [13], 12.8 (active). The z-score in [14] is -0.6 (inactive); in [15], 1.76 (inactive); in experiment [16], -2.05 (inactive); in [17], 3.5; in experiment [18], -1.19 (inactive); in [19], -1.2 (inactive). In experiment [20], this molecule had a z-score of -2.4.
For `COC(=O)[C@@]1(Cc2ccccc2CN=[N+]=[N-])N=C(c2ccc(OCCCO)cc2)O[C@H]1c1ccccc1`, the composite z-score was 0.337 in experiment [1]; -0.533 in experiment [6]; 0.412 in experiment [7]; 0.0213 with Torsin-1A (Homo sapiens) [8]; 0.925 with Torsin-1A (Homo sapiens) [9]; 0.381 in experiment [10]. In experiment [12], the composite z-score amounted to 0.105. Moreover, the z-score in experiment [2] was -4.77 (inactive); in [3], -1.09 (inactive); in experiment [4], 2.38 (inactive); in [5] it was -0.923 (inactive); in experiment [11], -0.571 (inactive); in experiment [13] it was 23.6 (active). Further, the z-score was 19.8 (active) in experiment [14]; 0.882 (inactive) in experiment [15]; 3.64 (inactive) in experiment [16]; 0.216 in [17]; -2.19 (inactive) in experiment [18]; -0.348 (inactive) in experiment [19]. Further, the z-score in [20] was -2.48.
